# Screening results (PubChem BioAssay)
# Gal4-VP16 FLuc = inhibits Gal4-VP16 luciferase reporter, ROR gamma counter-screen | Drosophila S2 Gal4-VP16 UAS-luciferase, luminescence, 20 h | Potency, µM (top dose mostly 53.6 µM), for the others: top-dose activity, negative = inhibition, most hits filed as inhibitors | 310,000 tested, 3.5% active;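 further: Gal4-VP16 expression switched on by copper sulfate through the metallothionein promoter; on the % scale 0 is the no-effect control and ±100 the full control effect; nearly all actives have a fitted effect of over 50% in size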
# MCF10A rereplic = DNA re-replication induction in MCF 10a cells | 350,000 tested, 2.9% active | Potency, µM (doses to about 46.1 µM), without a hit: top-dose activity, positive = re-replication, most hits filed as activators | MCF 10A DNA re-replication, Hoechst nuclear intensity, 48 h; further: % of control where 0% means no effect; nearly all actives have a fitted effect of over 50% in size
# ELG1 DNA repair = ELG1-dependent DNA repair inhibition. Potency, µM (doses to about 46.1 µM), inactives show at the top dose activity change, negative = inhibition, hits mostly inhibitors. AID 504467. HEK293T ELG1-luciferase reporter, luminescence, 16 h; DNA damage induced by 5-fluorouridine. 330,000 tested, 2.3% active; further: on the % scale 0 is the no-effect control and ±100 the full control effect; nearly all actives have a fitted effect of over 55% in size
#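 In this reporter screen, reduction of luminescence relative to DMSO vehicle indicated activity. Compounds and 5-fluorouridine were added together to 2,000 cells per well, incubated for 16 hr at 37 °C, then developed with ONE-Glo.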
# RORgamma inh = inhibitors of mouse ROR gamma transcriptional activity | Drosophila S2 Gal4-RORgamma UAS-luciferase reporter, 20 h | Potency, µM (doses to about 53.6 µM), without a hit: top-dose activity change, negative = inhibition, actives largely listed as inhibitors | 310,000 tested, 5.4% active; further: on the % scale 0 is the no-effect control and ±100 the full control effect; nearly all actives have a fitted effect of over 60% in size
# Target sequence (P51450 whole entry, looked up, the tested form may be a part): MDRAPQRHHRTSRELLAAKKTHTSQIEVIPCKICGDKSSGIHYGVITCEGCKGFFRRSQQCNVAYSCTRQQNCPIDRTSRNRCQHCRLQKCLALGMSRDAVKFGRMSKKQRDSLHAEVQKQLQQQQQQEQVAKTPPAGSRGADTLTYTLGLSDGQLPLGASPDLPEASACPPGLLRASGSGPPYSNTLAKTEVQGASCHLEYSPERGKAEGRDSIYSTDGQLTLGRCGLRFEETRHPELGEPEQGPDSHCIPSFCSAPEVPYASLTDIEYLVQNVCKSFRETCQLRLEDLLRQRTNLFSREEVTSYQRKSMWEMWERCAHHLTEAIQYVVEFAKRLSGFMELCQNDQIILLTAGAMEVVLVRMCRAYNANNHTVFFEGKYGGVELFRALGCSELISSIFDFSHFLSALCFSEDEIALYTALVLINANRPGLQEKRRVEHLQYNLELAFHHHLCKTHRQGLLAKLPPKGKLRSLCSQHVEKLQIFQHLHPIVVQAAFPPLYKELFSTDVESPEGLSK
#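 Read-out: Photinus luciferase luminescence; inhibitors lower reporter signal. Insect Schneider cells with Gal4-ROR gamma fusion under metallothionein promoter, UAS reporter; 700 uM final copper sulfate induction, 20 hr, ambient temperature.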
# SW480 rereplic = DNA re-replication induction in SW480 cells | SW480 DNA re-replication, Hoechst DNA content imaging, 48 h | Potency, µM (series often up to 46.1 µM), for inactives: at the highest dose re-replication activation, usual class: activators | 340,000 tested, 1.8% active | AID 624297; further: % of control where 0% means no effect; nearly all actives have a fitted effect of over 55% in size
#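 SW480 cells exposed to compounds for 48 hr at 37 C, 5% CO2, then Hoechst-stained 40 min. Nuclear DNA content imaged by fluorescence scanning (405 nm excitation, 500-530 nm emission); re-replication scored as increased high-intensity nuclei.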
# Starred values were filed as active, the others as inactive; ? = inconclusive; · = no result given; [ ] = remark or other dose. Most compounds without a hit are left out; they make up all but 10% or so of the library. The call rests on the fitted dose curve; in most records, active means well fitted curve in the direction sought with a large enough effect; inconclusive means small, poorly fitted or top-dose-only effect, or another doubt; inactive means no such curve, though single readings can be large; an effect the other way counts as inactive or inconclusive. Potency means the concentration at half of the fitted maximal effect.
SMILES,Gal4-VP16 FLuc,MCF10A rereplic,ELG1 DNA repair,RORgamma inh,SW480 rereplic
COCCCNC(=O)c1c(N)n(-c2ccccc2)c2nc3ccccc3nc12,-9%,23µM*,?,-18%,21µM*
O=C(Nc1nnc(-c2ccccc2Cl)o1)c1ccco1,5µM*,99%,?,2.8µM*,12µM*
CC[C@]12c3[nH]c4ccc(OC)cc4c3CCN1C(=O)C(CC(=O)NCCCn1ccnc1)C[C@@H]2C(=O)N1CCN(C(=O)c2ccco2)CC1 (some centres undefined),·,-4%,19%,·,-9%
Cc1ccc(C2=NN(C(=O)CSc3nccn3C)C(c3ccco3)C2)cc1 (centres undefined),-11%,?,?,-28%,12µM*
Cc1cc(C(=O)Nc2ccc(N3CCOCC3)c3nonc23)ccc1[N+](=O)[O-],?,-20%,-6%,?,-15%
Oc1ccccc1-c1cc(-c2cccc(F)c2)n[nH]1,?,23%,?,?,8%
Cc1ccc(N2C(=O)N(CC(=O)Nc3ccc(C)cc3Cl)C(=O)C2C)cc1 (centres undefined),·,2%,0%,·,-7%
Cc1nnc(NC(=O)c2oc3ccccc3c2C)s1,?,9%,?,?,23%
O=C(CCOc1ccccc1)Nc1ccnn1C1CCN(C(=O)CCC(F)(F)F)CC1,-14%,2%,4%,20%,-1%
O=C(C(=Cc1ccccc1)CN1CCCCC1)c1ccccc1,·,0.65µM*,·,·,2.9µM*
COc1ccc(-c2c(NC(=O)c3ccco3)oc3ccccc3c2=O)cc1OC,-9%,-15%,-3%,-4%,-38%
COc1ccc(N(CC(=O)NCc2cccs2)S(=O)(=O)c2cccc(C)c2)cc1,·,2%,-7%,·,4%
COc1ccc(S(=O)(=O)Nc2cc(Cl)ccc2-n2cncn2)cc1,·,9%,20%,·,8%
CCSc1nnc2ccc(-c3ccc(C)cc3)nn12,-28%,5%,?,?,-35%
CCN(CC(=O)Nc1c(F)cccc1F)C(=O)CCNC(=O)c1ccccc1OC,·,2%,14%,·,0%
COc1ccc(CC2(CO)COc3ccccc3C2=O)cc1 (centres undefined),·,?,·,·,16µM*
CSc1ccc(C(=O)/C=C/c2ccc(N)cc2)cc1,?,23µM*,?,?,?
CCOc1nc(NC2CCCCC2)nc(NC(C)(C)C)n1,16µM*,-1%,-2%,?,4%
COc1cc(O)c(C(CC(=O)N2CCCC(C)C2)c2ccc3c(c2)OCO3)c(OC)c1 (centres undefined),-7%,7%,17%,3.5µM*,-17%
CCc1ccccc1S(=O)(=O)Cc1ccc(C(=O)N2CCN(c3ccccc3OC)CC2)o1,-15%,-11%,23µM*,29%,?
Cc1ccc(S(=O)(=O)N(C)c2ccc(C(=O)Nc3ccccc3C(=O)N3CCOCC3)cc2)cc1,-10%,-36%,25%,-17%,?
O=C(NCc1ccc2c(c1)OCO2)c1ccc(C2SCC(=O)N2Cc2ccco2)cc1 (centres undefined),-3%,11%,-29%,45%,-2%
COc1ccc(-n2cnc3cc(NCc4cccs4)ccc32)cc1,7%,?,?,14µM*,9%
COc1ccc2oc(C(=O)OCC(=O)NCc3ccc(OC)c(OC)c3)c(C)c2c1,·,?,?,·,-73%
CCc1ccc(NC(=O)C(C)OC(=O)/C=C/c2ccc(O)c(OC)c2)cc1 (centres undefined),·,22%,?,·,0%
SMILES,Gal4-VP16 FLuc,MCF10A rereplic,ELG1 DNA repair,RORgamma inh,SW480 rereplic
O=C1NC(c2cccc(OCc3ccccc3)c2)Nc2ccccc21 (centres undefined),·,2.3µM*,·,·,1.8µM*
CCOc1ccc(-c2nnc(-c3ccccc3)o2)cc1,?,?,?,10µM*,-3%
BrC(/C=N/Nc1nc(N2CCOCC2)nc(N2CCOCC2)n1)=C/c1ccccc1,?,?,12µM*,?,?
O=C1c2ccccc2C(=O)c2c1ccc1c(=O)n(C3CCCCC3)[nH]c21,-30%,?,21µM*,7.9µM*,?
NC(=O)C(=O)N/N=C/c1c2ccccc2cc2ccccc12,-1%,23µM*,-1%,?,?
Cc1cc(C(=O)NNC(=S)Nc2cccc(C(F)(F)F)c2)nn1C,11µM*,9%,0%,16µM*,-3%
COc1ccc(Cl)cc1NC(=O)CN(C)CC(=O)Nc1ccc(C)cc1Br,8%[10 µM],?,?,12%,0%
CCOc1ccccc1N1CCN(C(=O)C2=CC=CN3CCS(=O)(=O)N=C23)CC1,·,?,12%,·,-4%
O=C(NC(=S)Nc1ccccc1[N+](=O)[O-])c1ccccc1Cl,?,-4%,?,4µM*,-35%
Cc1ccc(C(=O)NCCc2cccs2)cc1,5.6µM*,-2%,?,?,-3%
COc1ccccc1N1CCN(C2=Nc3cccc4cccc2c34)CC1,?,-2%,?,16µM*,?
CC(CNC(=O)CCC(=O)N1CCOc2ccccc21)c1ccccc1 (centres undefined),0%,0%,-3%,0%,12%
CCOc1ccc(C(Nc2cccnc2)c2cc(Cl)c3cccnc3c2O)cc1 (centres undefined),?,?,-21%,5.6µM*,?
CCc1c(O)nc(SCC(=O)Nc2ccccc2)n(-c2ccccc2)c1=O,-1%,3.7µM*,1%,42%,21µM*
CC1(C)OC(=O)NC1=O,-7%,2%,·,2%,0%
CCN1/C(=C/C=C/c2sc3ccccc3[n+]2CC)Sc2ccccc21,?,-6%,?,?,-8%
CCOC(=O)c1cc(S(=O)(=O)NCC2CCN(Cc3cccc(C)c3)CC2)cn1C,4%,13%,9%,0%,?
O=C(NCCc1nnc2ccc(NCCCN3CCOCC3)nn12)c1ccccc1,-1%,-4%,-4%,4%,-31%
O=S(=O)(N/N=C1/CC(c2ccccc2)Oc2ccccc21)c1ccc(Br)cc1 (centres undefined),-24%,10µM*,-16%,?,?
CC(=O)N1CCC(C(=O)NCCOc2ccc(C)cc2)CC1,2%,-1%,5%,2%,-16%
O=C(NCCN1CCOCC1)c1ccccc1N1C(=O)[C@@H]2Cc3c([nH]c4ccccc34)C(c3ccc(F)cc3)N2C1=O (some centres undefined),-13%,30%,5.2µM*,32%,6%
